# A selection: hits, their analogues and other compounds. The true share with any hit is near 21%.
# Shiga inhibitor – A qHTS for Small Molecule Inhibitors of Shiga Toxin. Vero cells, Shiga toxin protein synthesis inhibition reporter. inhibition, % at 38.7 µM. 9.2% of 290,000 active. AID 2315, 2010; in the data active means inhibition mostly above about 28%, no sharp cut-off; inactive means mostly below about 43%
# Cycloheximide cs – Cycloheximide Counterscreen for Small Molecule Inhibitors of Shiga Toxin. max response, %. 12% of 300,000 active. cell reporter, cycloheximide protein synthesis inhibition counterscreen; in the data active means max response mostly above about 13%, no sharp cut-off; inactive means mostly below about 14%; further: read at 38.3 µM for the half of the compounds with a filed dose
# Pf growth 48h – Primary qHTS for delayed death inhibitors of the malarial parasite plastid, 48 hour incubation; P. falciparum luciferase growth in erythrocytes, 48 h; Potency, µM (series often up to 28.7 µM), usual class: inhibitors; 5.9% of 310,000 active; AID 504832, 2011
#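 Luminescence readout; reporter = integrated firefly luciferase in P. falciparum. RBC culture at 2% hematocrit, 0.1% parasitemia final, 37 C/5% CO2; decreased signal taken as growth inhibition.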
# Pf growth 96h – Primary qHTS for delayed death inhibitors of the malarial parasite plastid, 96 hour incubation; Potency, µM (doses to about 28.7 µM), most hits filed as inhibitors; 6.9% of 320,000 active; P. falciparum luciferase reporter growth, 96 h
#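 Two-generation exposure (96 h) targets delayed-death phenotype. Reporter parasites carrying integrated firefly luciferase, in red cells at 2% hematocrit and 0.05% parasitemia final, kept at 37 C, 5% CO2; luminescence loss indicates inhibition.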
# Numbers stand for hits; – = inactive; ? = inconclusive; · = not tested or not shown; + = active, no number; [ ] = remark or other dose. Unless noted, the call rests on the fitted dose curve; in most records, active means well fitted inhibition curve with a large enough effect; inconclusive means small, poorly fitted or top-dose-only effect, or another doubt; inactive means no such curve, though single readings can be large or run the other way.
SMILES,Shiga inhibitor,Cycloheximide cs,Pf growth 48h,Pf growth 96h
S=C(NCc1cccs1)Nc1cccc2ccccc12,–,–,–,–
Oc1[nH]c2ccccc2c1C=Nc1ccccc1,74.0,33.1,–,–
CSc1nc(-c2ccco2)nn1C(=O)c1cccs1,–,–,–,?
CC(C)Cn1c(N)c(C(=O)COC(=O)Cc2cccc(C(F)(F)F)c2)c(=O)n(C)c1=O,·,·,9.3µM,?
O=C(/C=C/c1cccs1)Nc1ccc([N+](=O)[O-])cc1,30,48,–,–
Cc1ccc(CSCCNC(=O)c2ccc(C)cc2)cc1,–,–,13µM,–
COc1ccc(NC(=O)CN(C)C(=O)CN2C(=O)NC3(CCCC3)C2=O)cc1,·,·,?,–
O=C1CC(c2ccco2)CC(O)=C1C=Nc1cc(Cl)ccc1O (stereo not drawn),–,–,9.3µM,?
CCOc1cc(C(=O)Nc2ccc(NC(C)=O)cc2)ccc1OCC(=O)N1CCCCC1,–,–,–,12µM
Oc1c(Br)cc(Br)cc1CNc1ccccn1,–,–,–,–
CC1CCCCC1NC(=O)c1c(O)nc2ccccn2c1=O (stereo not drawn),·,·,5.22µM,5.22µM
CCOc1ccc(CN(C)c2nc(-c3cccnc3)nc3ccccc23)cc1OC,–,–,12µM,?
Cc1c(NC(=O)C(C)N2C(=O)C3C4C=CC(C4)C3C2=O)c(=O)n(-c2ccccc2)n1C (stereo not drawn),–,–,·,–
Cc1cc(C)cc(NC(=S)Nc2ccccn2)c1,+,–,–,?
CCOC(=O)N1CCN(C2=C(NS(=O)(=O)c3ccccc3)C(=O)c3ccccc3C2=O)CC1,–,–,13µM,9.3µM
COc1ccc(CN2CCNC(=O)C2CC(=O)N(C)Cc2nccs2)cc1OC (stereo not drawn),–,–,–,9.28µM
O=C(NCc1cccnc1)C(=O)Nc1nc2ccccc2s1,93.4,38.8,–,–
C/[N+]([O-])=C/c1c(OCc2ccccc2)ccc2ccccc12,–,–,–[0.00184 µM],–
CCc1nc2c(sc3nc4c(cc32)COC(C)(C)C4)c(=O)n1CCN(CC)CC,–,–,–,–
CCCCCOC(=O)c1[nH]c2c(c1C)C(=O)CC(c1ccco1)C2 (stereo not drawn),–,–,0.66µM,–
COc1ccc(C(=O)COC(=O)c2cncc(Br)c2)cc1,·,·,–,–
NC(=O)c1ccc(NCc2ccco2)c([N+](=O)[O-])c1,–,17.0,?,–
CCC(=O)Nc1ccc(S(=O)(=O)N2CCOCC2)cc1,–,–,·,–
CC(C)CC(CC(C)C)=NNC(=O)c1ccc2c(c1)OCO2,74,52,?,–
O=C(c1ccccc1)c1c[nH]c(C(=O)NCCCn2ccnc2)c1,–,–,–,–
SMILES,Shiga inhibitor,Cycloheximide cs,Pf growth 48h,Pf growth 96h
COc1cccc(CCNC(=O)C2CCC(=O)N(C3CC3)C2)c1OC (stereo not drawn),–,–,–,–
COc1cccc(C(=O)N(C)CC2CCN(CCc3cccc(C(F)(F)F)c3)CC2)c1,–,–,–,?
O=C(NCC(O)c1ccccc1)c1ccc(Cl)c(S(=O)(=O)N2CCCC2)c1 (stereo not drawn),·,·,9.3µM,?
CCn1cc(CN2CCC(n3nccc3NC(=O)Cc3ccccc3)CC2)cn1,–,–,–,10µM
Clc1ccccc1-c1nc(N/N=C/c2cccnc2)c2ccccc2n1,–,–,?,–
CC(C)Oc1cccc(C(=O)N/N=C/c2ccoc2)c1,61,49,–,–
O=C(CSc1nc2ccccc2[nH]1)c1ccccc1F,92,40,–,–
COc1ccc(NC(=O)CSc2nnc3n2CCCCC3)cc1S(=O)(=O)N1CCOCC1,·,·,–,–
O=C1C2C(C(=O)N1c1ccccc1)N1CCCN1C2c1ccccc1 (stereo not drawn),–,–,–,?
O=C(COc1ccccc1)N1CCN(C(=O)c2ccc([N+](=O)[O-])cc2)CC1,–,48,–,–
COc1cccc(C(=O)Nc2cccc(NC(=O)c3cccs3)c2)c1,–,11,–,?
Cc1c(-c2ccc(O)cc2)nc2nc(-c3ccccc3)c(-c3ccccc3)nn12,–,–,0.415µM,2.08µM
O=C(C1CC(=O)N(c2ccc3c(c2)OCCO3)C1)N1CCN(Cc2ccccc2F)CC1 (stereo not drawn),·,·,–,?
COCc1cc(Sc2ccc(Cl)cc2Cl)nc(-c2ccccc2)n1,–,–,12µM,?
COc1cccc(C(=O)Nc2cccc(-c3nc4ncccc4o3)c2C)c1,–,–,–,–
CCOc1ccc2nc(NC(=O)c3cnccn3)sc2c1,62.2,32.3,–,–
COc1ccccc1NC(=O)Nc1ccc(NC(=O)c2ccccc2O)cc1,–,–,–,–
CCC(=O)N1CCN(c2ccccc2NC(=O)c2ccc(OC)c(Cl)c2)CC1,–,–,·,7.38µM
COc1ccccc1CNc1ncc(-c2ccc(F)cc2)n1C,–,7.6,?,?
Cc1nc([N+](=O)[O-])cn1CC(=O)Nc1ccc([N+](=O)[O-])cc1,–,–,–,?
Cc1ccc(-c2ccc(NC(=O)C3C4C=CC(C4)C3C(=O)O)cc2)o1 (stereo not drawn),62.2,46.4,·,–
CN(C)CCCn1c(=O)n(Cc2ccco2)c(=O)c2c3c(sc21)CCCCC3,–,–,?,12µM
CN(C)c1ccc(C(=S)N2CCCCCC2)cc1,–,–,·,–
O=C(CCCC(=O)N(c1ccc2c(c1)OCCO2)C(C(=O)NC1CCCCC1)c1ccc(Cl)cc1)Nc1ccccn1 (stereo not drawn),32.7,24.3,?,?
CN(CC1COc2ccccc2O1)c1nc(-c2cccnc2)nc2ccccc12 (stereo not drawn),–,–,?,?
SMILES,Shiga inhibitor,Cycloheximide cs,Pf growth 48h,Pf growth 96h
CCc1c(C)c2ccc(OCC(=O)N(C)C)c(C)c2oc1=O,–,–,–,?
COc1ccccc1/C=C1/C(=O)N(c2ccc([N+](=O)[O-])cc2)N=C1C,–,–,?,–
Cc1cc(C)n(CC(O)COc2ccc(Cl)cc2)n1 (stereo not drawn),·,–,?,–
O=C(O)c1cccc(Cn2c(Cl)c(/C=N/NC(=O)c3cccc(O)c3)sc2=O)c1,75,24,–,?
CCC(c1nnnn1C(C)(C)C)N1CCN(c2cc(Cl)ccc2C)CC1 (stereo not drawn),–,–,?,0.147µM
Cc1ccccc1C(=O)NCC(=O)OC1CCCCC1=O (stereo not drawn),·,·,–,–
Cc1nc2ccccc2c(=O)n1/N=C/c1ccccc1F,104.6,51.7,·,9.28µM
O=C1OC(Nc2nc(-c3ccc(F)cc3)cs2)c2ccccc21 (stereo not drawn),–,–,?,?
Cc1cc(C)nc(/N=C(\N)Nc2ccc(OCc3ccccc3)cc2)n1,–,–,?,–
Cc1ccc(C(=O)Nc2cccc(C(F)(F)F)c2)cc1NC(=O)c1cnnc2ccccc12,–,–,–,?
Cc1ccccc1N=C(NOCc1ccc(Cl)cc1Cl)c1nonc1N,–,–,·,12µM
Cc1cc2nc(NC3=NCN(CCN4CCOCC4)CN3)nc(C)c2cc1C,–,–,?,?

# From PubChem BioAssay
